# Data reported in PubChem BioAssay (NCI).
# The panel holds about 79,000 compounds, 15% with a hit somewhere; the sample as a whole holds those more often. Values without a mark were called inactive. Calls of active or inactive are those of the source. Rule as the data show it: active = growth inhibition above about 70%; inactive = the rest.
# Tests used:
# [1] = NCI Yeast Anticancer Drug Screen. Data for the rad52 strain (AID 147);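 also: 0% = growth of vehicle-treated control cultures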; conditions: S. cerevisiae rad52 mutant growth inhibition, stronger effect = higher value
# In short: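 Growth of repair-deficient yeast cells was compared between compound-treated and vehicle-treated cultures to give percent inhibition.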
# [2] = NCI Yeast Anticancer Drug Screen. Data for the wt1 strain (AID 149);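 also: 0% = growth of vehicle-treated wt1 cultures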; conditions: S. cerevisiae wt1 strain (SPY 50644) growth inhibition, stronger effect = higher value
# In short: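 Measured: growth of wt1 yeast under compound versus vehicle treatment, reported as inhibition.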
# [3] = NCI Yeast Anticancer Drug Screen. Data for the rad50EPP+ strain (AID 151);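 also: 0% = growth of vehicle-treated control cultures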; conditions: S. cerevisiae rad50 mutant strain, stronger effect = higher value
# In short: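 Measured: growth inhibition of rad50EPP+ yeast. Reference: vehicle-treated controls. Screen uses strains with defined genetic alterations in DNA damage repair or cell cycle control.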
# [4] = NCI Yeast Anticancer Drug Screen. Data for the mgt1 strain (AID 153); conditions: S. cerevisiae mgt1 mutant growth inhibition, stronger effect = higher value
# In short: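 Compounds were applied to mgt1 mutant yeast, and growth was then compared against vehicle-treated control cultures to give percent inhibition.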
# [5] = NCI Yeast Anticancer Drug Screen. Data for the rad50 strain (AID 155);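 also: 0% = growth of vehicle-only cultures of the same strain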; conditions: S. cerevisiae rad50 strain growth inhibition, stronger effect = higher value
# In short: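 Growth of the mutant yeast was measured after compound exposure and referenced to vehicle-treated cultures.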
# [6] = NCI Yeast Anticancer Drug Screen. Data for the mec2-1 strain (AID 157); conditions: S. cerevisiae mec2-1 strain, stronger effect = higher value
# In short: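 Compounds were applied to mec2-1 yeast cells. Their growth was then compared with that of vehicle-treated cultures to give growth inhibition.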
# [7] = NCI Yeast Anticancer Drug Screen. Data for the rad14 strain (AID 159);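 also: 0% = growth of vehicle-treated control cultures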; conditions: S. cerevisiae rad14 strain growth inhibition, stronger effect = higher value
# In short: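 Here, inhibition of yeast growth was measured after compound exposure, using a strain with a genetic defect in DNA damage repair and vehicle-treated cultures as the reference.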
# [8] = NCI Yeast Anticancer Drug Screen. Data for the sgs1 mgt1 strain (AID 161);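 also: 0% = growth of cultures given vehicle only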; conditions: S. cerevisiae sgs1 mgt1 strain, stronger effect = higher value
# In short: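 Compounds are added to genetically altered yeast, and growth is compared with cultures given vehicle alone to give percent inhibition.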
# [9] = NCI Yeast Anticancer Drug Screen. Data for the cln2 rad14 strain (AID 165);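 also: 0% = growth equal to vehicle treated cultures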; conditions: S. cerevisiae cln2 rad14 strain, stronger effect = higher value
# In short: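 Strain: cln2 rad14 yeast, altered in cell cycle control and DNA damage repair. Read-out: growth inhibition vs vehicle.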
# [10] = NCI Yeast Anticancer Drug Screen. Data for the bub3 strain (AID 167); conditions: S. cerevisiae bub3 mutant strain, stronger effect = higher value
# In short: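 Whole-cell yeast assay. The mutant strain was incubated with compounds, and growth inhibition was determined by comparison with vehicle-treated cells.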
# [11] = NCI Yeast Anticancer Drug Screen. Data for the wt2 strain (AID 169);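 also: 0% = growth of vehicle-treated yeast cultures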; conditions: S. cerevisiae wt2 strain growth inhibition, stronger effect = higher value
# In short: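 Growth of compound-treated yeast is measured and expressed as inhibition relative to vehicle-only controls.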
# [12] = NCI Yeast Anticancer Drug Screen. Data for the mlh1 strain (AID 171);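 also: 0% = growth of vehicle-treated control cultures of the same strain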; conditions: S. cerevisiae mlh1 strain growth inhibition, stronger effect = higher value
# In short: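 Test agents were incubated with yeast bearing a defined DNA damage repair or cell cycle control alteration; values are growth inhibition normalised to vehicle-treated cultures.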
# [13] = NCI Yeast Anticancer Drug Screen. Data for the sgs1 strain (AID 173);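 also: 0% = growth of vehicle-only control cultures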; conditions: S. cerevisiae sgs1 mutant, stronger effect = higher value
# In short: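 Strain with an altered DNA repair or cell cycle pathway exposed to compound. Growth then measured. Value = inhibition versus vehicle control.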
# [14] = NCI Yeast Anticancer Drug Screen. Data for the mlh1 rad18 strain (AID 175); conditions: S. cerevisiae mlh1 rad18 strain growth inhibition, stronger effect = higher value
# In short: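 A repair-deficient yeast strain is exposed to test compound, and growth is scored relative to vehicle-treated controls.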
# [15] = NCI Yeast Anticancer Drug Screen. Data for the rad18 strain (AID 177); conditions: S. cerevisiae rad18 mutant growth inhibition, stronger effect = higher value
# In short: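 DNA-repair-defective yeast; compound treatment; growth inhibition scored against vehicle.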
# [16] = NCI Yeast Anticancer Drug Screen. Data for the CLN2oe strain (AID 163);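 also: 0% = growth of vehicle-only control cultures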; conditions: S. cerevisiae CLN2oe strain, stronger effect = higher value
# In short: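 Cells of an engineered yeast line with disturbed cell-cycle regulation are treated with compound. Inhibition of growth is then calculated relative to the vehicle-treated reference.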
# [17] = at 5.0 µM (retest, dose inferred, filed as 0.5)
# [18] = at 50.0 µM (retest, dose inferred, filed as 5.0)
smiles,measurement,setting,value
Clc1c(Cl)c(Cl)c2c(nnn2C2CCCO2)c1Cl (stereo not drawn),growth inhibition,[1]; at 1.2 µM,10%
same,growth inhibition,[1]; at 3.7 µM,19%
same,growth inhibition,[1]; at 11.0 µM,24%
same,growth inhibition,[1]; at 33.0 µM,33%
same,growth inhibition,[1]; at 100.0 µM,58%
same,growth inhibition,[2]; at 1.2 µM,0%
same,growth inhibition,[2]; at 3.7 µM,-1%
same,growth inhibition,[2]; at 11.0 µM,-5%
same,growth inhibition,[2]; at 33.0 µM,11%
same,growth inhibition,[2]; at 100.0 µM,46%
same,growth inhibition,[3]; at 1.2 µM,-32%
same,growth inhibition,[3]; at 3.7 µM,-10%
same,growth inhibition,[3]; at 11.0 µM,-9%
same,growth inhibition,[3]; at 33.0 µM,-4%
same,growth inhibition,[3]; at 100.0 µM,35%
same,growth inhibition,[4]; at 1.2 µM,-24%
same,growth inhibition,[4]; at 3.7 µM,-9%
same,growth inhibition,[4]; at 11.0 µM,-5%
same,growth inhibition,[4]; at 33.0 µM,-1%
same,growth inhibition,[4]; at 100.0 µM,75% (active)
same,growth inhibition,[5]; at 1.2 µM,5%
same,growth inhibition,[5]; at 3.7 µM,-1%
same,growth inhibition,[5]; [17],4%
same,growth inhibition,[5]; at 11.0 µM,6%
same,growth inhibition,[5]; at 33.0 µM,14%
same,growth inhibition,[5]; [18],38%
same,growth inhibition,[5]; at 50.0 µM,78.3% (active)
same,growth inhibition,[5]; at 100.0 µM,48%
same,growth inhibition,[6]; at 1.2 µM,2%
same,growth inhibition,[6]; at 3.7 µM,-1%
same,growth inhibition,[6]; [17],12%
same,growth inhibition,[6]; at 11.0 µM,10%
same,growth inhibition,[6]; at 33.0 µM,8%
same,growth inhibition,[6]; [18],48%
same,growth inhibition,[6]; at 50.0 µM,85.2% (active)
same,growth inhibition,[6]; at 100.0 µM,76% (active)
same,growth inhibition,[7]; at 1.2 µM,-11%
same,growth inhibition,[7]; at 3.7 µM,-8%
same,growth inhibition,[7]; at 11.0 µM,-1%
same,growth inhibition,[7]; at 33.0 µM,12%
same,growth inhibition,[7]; at 100.0 µM,75% (active)
same,growth inhibition,[8]; [17],-1%
same,growth inhibition,[8]; [18],80% (active)
same,growth inhibition,[8]; at 50.0 µM,78% (active)
same,growth inhibition,[9]; [17],8%
same,growth inhibition,[9]; [18],62%
same,growth inhibition,[9]; at 50.0 µM,74.8% (active)
same,growth inhibition,[10]; at 1.2 µM,-7%
same,growth inhibition,[10]; at 3.7 µM,-8%
same,growth inhibition,[10]; [17],18%
same,growth inhibition,[10]; at 11.0 µM,-22%
same,growth inhibition,[10]; at 33.0 µM,11%
same,growth inhibition,[10]; [18],60%
same,growth inhibition,[10]; at 50.0 µM,83.2% (active)
same,growth inhibition,[10]; at 100.0 µM,50%
same,growth inhibition,[11]; at 1.2 µM,-14%
same,growth inhibition,[11]; at 3.7 µM,-2%
same,growth inhibition,[11]; at 11.0 µM,6%
same,growth inhibition,[11]; at 33.0 µM,60%
same,growth inhibition,[11]; at 100.0 µM,97% (active)
same,growth inhibition,[12]; at 1.2 µM,-5%
same,growth inhibition,[12]; at 3.7 µM,-2%
same,growth inhibition,[12]; at 11.0 µM,4%
same,growth inhibition,[12]; at 33.0 µM,30%
same,growth inhibition,[12]; at 100.0 µM,85% (active)
same,growth inhibition,[13]; at 1.2 µM,-30%
same,growth inhibition,[13]; at 3.7 µM,-13%
same,growth inhibition,[13]; at 11.0 µM,-1%
same,growth inhibition,[13]; at 33.0 µM,12%
same,growth inhibition,[13]; at 100.0 µM,83% (active)
same,growth inhibition,[14]; [17],7%
same,growth inhibition,[14]; [18],45%
same,growth inhibition,[14]; at 50.0 µM,83.8% (active)
same,growth inhibition,[15]; at 1.2 µM,-15%
same,growth inhibition,[15]; at 3.7 µM,-4%
same,growth inhibition,[15]; at 11.0 µM,2%
same,growth inhibition,[15]; at 33.0 µM,14%
same,growth inhibition,[15]; at 100.0 µM,54%
Cc1ccc(I)cc1N=C=S,growth inhibition,[1]; at 1.2 µM,-5%
same,growth inhibition,[1]; at 3.7 µM,6%
same,growth inhibition,[1]; at 11.0 µM,22%
same,growth inhibition,[1]; at 33.0 µM,82% (active)
same,growth inhibition,[1]; at 100.0 µM,99% (active)
same,growth inhibition,[2]; at 1.2 µM,-12%
same,growth inhibition,[2]; at 3.7 µM,-14%
same,growth inhibition,[2]; at 11.0 µM,-9%
same,growth inhibition,[2]; at 33.0 µM,74% (active)
same,growth inhibition,[2]; at 100.0 µM,99% (active)
same,growth inhibition,[3]; at 1.2 µM,15%
same,growth inhibition,[3]; at 3.7 µM,36%
same,growth inhibition,[3]; at 11.0 µM,63%
same,growth inhibition,[3]; at 33.0 µM,96% (active)
same,growth inhibition,[3]; at 100.0 µM,99% (active)
same,growth inhibition,[4]; at 1.2 µM,31%
same,growth inhibition,[4]; at 3.7 µM,44%
same,growth inhibition,[4]; at 11.0 µM,53%
same,growth inhibition,[4]; at 33.0 µM,96% (active)
same,growth inhibition,[4]; at 100.0 µM,99% (active)
same,growth inhibition,[5]; at 1.2 µM,8%
same,growth inhibition,[5]; at 3.7 µM,6%
same,growth inhibition,[5]; [17],32%
same,growth inhibition,[5]; at 11.0 µM,25%
same,growth inhibition,[5]; at 33.0 µM,94% (active)
same,growth inhibition,[5]; [18],62%
same,growth inhibition,[5]; at 50.0 µM,79.1% (active)
same,growth inhibition,[5]; at 100.0 µM,99% (active)
same,growth inhibition,[6]; at 1.2 µM,-4%
same,growth inhibition,[6]; at 3.7 µM,8%
same,growth inhibition,[6]; [17],48%
same,growth inhibition,[6]; at 11.0 µM,8%
same,growth inhibition,[6]; at 33.0 µM,82% (active)
same,growth inhibition,[6]; [18],62%
same,growth inhibition,[6]; at 50.0 µM,56.9%
same,growth inhibition,[6]; at 100.0 µM,99% (active)
same,growth inhibition,[7]; at 1.2 µM,-11%
same,growth inhibition,[7]; at 3.7 µM,-10%
same,growth inhibition,[7]; at 11.0 µM,11%
same,growth inhibition,[7]; at 33.0 µM,94% (active)
same,growth inhibition,[7]; at 100.0 µM,99% (active)
same,growth inhibition,[8]; [17],0%
same,growth inhibition,[8]; [18],100% (active)
same,growth inhibition,[16]; at 1.2 µM,-2%
same,growth inhibition,[16]; at 3.7 µM,6%
same,growth inhibition,[16]; at 11.0 µM,10%
same,growth inhibition,[16]; at 33.0 µM,68%
same,growth inhibition,[16]; at 100.0 µM,98% (active)
same,growth inhibition,[9]; [17],52%
same,growth inhibition,[9]; [18],100% (active)
same,growth inhibition,[10]; at 1.2 µM,7%
same,growth inhibition,[10]; at 3.7 µM,28%
same,growth inhibition,[10]; [17],7%
same,growth inhibition,[10]; at 11.0 µM,37%
same,growth inhibition,[10]; at 33.0 µM,96% (active)
same,growth inhibition,[10]; [18],100% (active)
same,growth inhibition,[10]; at 100.0 µM,99% (active)
same,growth inhibition,[11]; at 1.2 µM,-21%
same,growth inhibition,[11]; at 3.7 µM,-12%
same,growth inhibition,[11]; at 11.0 µM,4%
same,growth inhibition,[11]; at 33.0 µM,82% (active)
same,growth inhibition,[11]; at 100.0 µM,99% (active)
same,growth inhibition,[12]; at 1.2 µM,28%
same,growth inhibition,[12]; at 3.7 µM,28%
same,growth inhibition,[12]; at 11.0 µM,44%
same,growth inhibition,[12]; at 33.0 µM,93% (active)
same,growth inhibition,[12]; at 100.0 µM,99% (active)
same,growth inhibition,[13]; at 1.2 µM,6%
same,growth inhibition,[13]; at 3.7 µM,2%
same,growth inhibition,[13]; at 11.0 µM,18%
same,growth inhibition,[13]; at 33.0 µM,83% (active)
same,growth inhibition,[13]; at 100.0 µM,99% (active)
same,growth inhibition,[14]; [17],35%
same,growth inhibition,[14]; [18],50%
same,growth inhibition,[14]; at 50.0 µM,63.1%
same,growth inhibition,[15]; at 1.2 µM,10%
same,growth inhibition,[15]; at 3.7 µM,24%
same,growth inhibition,[15]; at 11.0 µM,41%
same,growth inhibition,[15]; at 33.0 µM,86% (active)
same,growth inhibition,[15]; at 100.0 µM,99% (active)
